Measurements: PubChem BioAssay
The source made the active and inactive calls. Unless noted, how the calls were made is not given here.

Tests used:
[1] = anti-His antibody binders, primary screen, artefact control for SMM control protein annotation, biochemical, small-molecule microarray, 635 nm fluorescence (AID 1128); settings: anti-His Alexa647 antibody binding, higher = more signal;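 further: score merges feature fluorescence with signal-to-noise for each printed compound spot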
[2] = tested on: Human papillomavirus type 1a E7 protein (residues 1-88); test: HPV1a E7 small-molecule binders, primary screen, biochemical, small-molecule microarray, residues 1-88, 635 nm (AID 1129); settings: small-molecule microarray binding, fluorescence 635 nm; higher = more signal
[3] = target: Focal adhesion kinase 1 (Homo sapiens) (UniProt Q05397); test: small-molecule microarray binders of FAK, primary screen, biochemical, 635/667 nm fluorescence, BSA, DTT (AID 1130); settings: PTK2 binding, 635 nm fluorescence, higher = more signal;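 further: composite of spot emission at 667 nm and signal to noise over triplicate slides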
Sequence of Focal adhesion kinase 1 (Homo sapiens) (Q05397 whole entry, looked up): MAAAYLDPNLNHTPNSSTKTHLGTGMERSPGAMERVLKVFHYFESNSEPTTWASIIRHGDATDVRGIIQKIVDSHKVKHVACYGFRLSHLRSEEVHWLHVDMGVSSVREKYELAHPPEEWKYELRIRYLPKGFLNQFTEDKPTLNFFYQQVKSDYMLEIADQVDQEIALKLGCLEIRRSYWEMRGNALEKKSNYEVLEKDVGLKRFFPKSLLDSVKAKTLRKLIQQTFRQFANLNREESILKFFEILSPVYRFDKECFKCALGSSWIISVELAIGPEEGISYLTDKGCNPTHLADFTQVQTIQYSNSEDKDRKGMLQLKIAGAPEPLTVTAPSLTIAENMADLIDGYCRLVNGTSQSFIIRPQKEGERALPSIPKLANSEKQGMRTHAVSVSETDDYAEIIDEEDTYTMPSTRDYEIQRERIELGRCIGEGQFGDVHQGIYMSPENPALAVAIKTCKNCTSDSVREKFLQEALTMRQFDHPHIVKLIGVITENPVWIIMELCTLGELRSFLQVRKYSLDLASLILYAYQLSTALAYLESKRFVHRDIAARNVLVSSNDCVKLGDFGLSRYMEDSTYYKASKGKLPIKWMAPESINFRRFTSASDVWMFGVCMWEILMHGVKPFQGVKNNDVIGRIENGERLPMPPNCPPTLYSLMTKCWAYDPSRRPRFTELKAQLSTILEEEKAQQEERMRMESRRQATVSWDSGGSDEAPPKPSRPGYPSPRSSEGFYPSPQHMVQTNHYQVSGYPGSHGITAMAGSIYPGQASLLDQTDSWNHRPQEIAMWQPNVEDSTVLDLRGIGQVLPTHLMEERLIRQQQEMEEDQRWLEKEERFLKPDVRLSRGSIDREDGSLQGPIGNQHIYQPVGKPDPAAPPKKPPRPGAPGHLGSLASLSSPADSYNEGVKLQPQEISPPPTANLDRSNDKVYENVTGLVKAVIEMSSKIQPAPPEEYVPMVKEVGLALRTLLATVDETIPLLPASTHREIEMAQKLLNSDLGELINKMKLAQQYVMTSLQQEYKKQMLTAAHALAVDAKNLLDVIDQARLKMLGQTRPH

[4] = tested on: Fibrinogen (Alexa647-labelled); test: fibrinogen binders on compound microarrays, profiling panel, artefact control for SMM control-protein annotation, biochemical, small-molecule microarray, 635/667 nm fluorescence (AID 1131); settings: fibrinogen-A647 binding fluorescence, higher = more signal;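 further: z-score merges 667 nm fluorescence with per-spot signal-to-noise over triplicate slides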
[5] = target: Follistatin (Homo sapiens) (UniProt P19883); test: follistatin binders on small-molecule microarrays, primary screen, biochemical, small-molecule microarray, 635/667 nm fluorescence (AID 1132); settings: FST binding, 635 nm fluorescence, higher = more signal
Sequence of Follistatin (Homo sapiens) (P19883 whole entry, looked up): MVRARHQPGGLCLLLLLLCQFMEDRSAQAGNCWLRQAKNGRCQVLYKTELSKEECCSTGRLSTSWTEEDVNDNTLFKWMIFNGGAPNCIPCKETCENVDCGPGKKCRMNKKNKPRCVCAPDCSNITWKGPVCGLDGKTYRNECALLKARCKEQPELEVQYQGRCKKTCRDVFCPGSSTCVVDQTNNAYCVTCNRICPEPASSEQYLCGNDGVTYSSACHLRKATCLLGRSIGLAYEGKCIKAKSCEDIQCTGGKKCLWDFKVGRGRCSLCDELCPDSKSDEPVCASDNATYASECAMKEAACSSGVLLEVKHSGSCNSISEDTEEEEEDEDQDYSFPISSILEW

[6] = target: Fibroblast growth factor 2 (Homo sapiens) (UniProt P09038); test: FGF2 binders on small-molecule microarrays, primary screen, biochemical, small-molecule microarray, 635/667 nm fluorescence (AID 1133); settings: small-molecule microarray binding, FGF2, fluorescence 635/667; higher = more signal
Sequence of Fibroblast growth factor 2 (Homo sapiens) (P09038 whole entry, looked up): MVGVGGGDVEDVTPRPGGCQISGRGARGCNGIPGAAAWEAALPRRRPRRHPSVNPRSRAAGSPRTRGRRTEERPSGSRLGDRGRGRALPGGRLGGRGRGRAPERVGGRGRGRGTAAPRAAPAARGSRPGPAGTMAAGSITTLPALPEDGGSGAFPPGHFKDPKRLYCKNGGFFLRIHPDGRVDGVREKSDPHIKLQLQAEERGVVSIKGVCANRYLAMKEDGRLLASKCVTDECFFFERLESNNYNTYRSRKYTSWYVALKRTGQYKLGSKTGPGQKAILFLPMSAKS

[7] = mitochondrial membrane potential change in A549 cells, profiling panel, cell-based, JC-1 fluorescence, basal, 24 h, 100 nL (AID 1138); settings: higher = more signal;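 further: A549 lung adenocarcinoma cells under basal conditions with no added stimulus; test concentration not given here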
Lefty1 = Lefty1 binders on small-molecule microarrays, primary screen, biochemical, small-molecule microarray, 635/667 nm fluorescence (AID 1139); settings: small-molecule microarray binding, fluorescence 635/667; higher = more signal
[8] = tested on: wheat germ agglutinin (Triticum aestivum), Alexa647-labelled; test: wheat germ agglutinin binders on compound microarrays, profiling panel, artefact control for SMM control-protein annotation, biochemical, small-molecule microarray, 635/667 nm fluorescence (AID 1140); settings: WGA-A647 binding, 635 nm fluorescence, higher = more signal;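 further: score merges 667 nm feature emission with signal to noise over triplicate slides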
[9] = target: Luciferin 4-monooxygenase (Photinus pyralis) (UniProt P08659); test: firefly luciferase enzyme inhibitors, primary screen, biochemical, luminescence, purified enzyme, 2006 set (AID 1141); settings: SteadyGlo luminescence, 30 min, higher = more signal, called active from +8 up or from −8 down;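 further: cell-free assay with purified firefly luciferase at 100 ng per well in PBS; test concentration not given here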
Sequence of Luciferin 4-monooxygenase (Photinus pyralis) (P08659 whole entry, looked up): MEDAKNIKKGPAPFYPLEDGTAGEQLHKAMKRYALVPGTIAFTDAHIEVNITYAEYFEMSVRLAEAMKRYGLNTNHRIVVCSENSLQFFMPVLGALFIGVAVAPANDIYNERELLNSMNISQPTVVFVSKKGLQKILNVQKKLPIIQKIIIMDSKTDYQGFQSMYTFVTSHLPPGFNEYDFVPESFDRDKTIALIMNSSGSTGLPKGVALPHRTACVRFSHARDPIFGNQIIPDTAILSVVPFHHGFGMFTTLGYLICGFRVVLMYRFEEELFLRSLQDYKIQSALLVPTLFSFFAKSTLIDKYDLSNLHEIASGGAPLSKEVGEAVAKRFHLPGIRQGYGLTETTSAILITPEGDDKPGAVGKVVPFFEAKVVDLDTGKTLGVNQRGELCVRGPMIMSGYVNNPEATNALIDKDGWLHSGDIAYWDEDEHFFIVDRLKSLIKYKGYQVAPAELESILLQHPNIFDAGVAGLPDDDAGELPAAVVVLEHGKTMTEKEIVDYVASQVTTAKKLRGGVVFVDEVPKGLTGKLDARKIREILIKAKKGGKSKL

[10] = tested on: Wnt5a (protein binding on small-molecule microarray); test: Wnt5a binders on small-molecule microarray, primary screen, biophysical, 635/667 nm fluorescence (AID 1142); settings: 635 nm fluorescence, higher = more signal;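 further: fluorescence read at 667 nm with signal to noise per printed feature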
[11] = cell viability in Huh7 cells, primary screen, cytotoxicity control for HCV replication inhibitor project, CellTiter-Glo luminescence, basal, 48 h (AID 1143); settings: Huh7 HCV replicon, higher = more signal, called active from +8 up or from −8 down;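 further: Huh7 hepatoma cells carrying a hepatitis C replication reporter with no stimulus; test concentration not given here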
[12] = P. aeruginosa biofilm formation inhibitors, primary screen, PAO1 strain, BacTiter-Glo luminescence, LB-PBS (AID 1144); settings: 12 h, higher = more signal
[13] = CREB reporter modulators without forskolin, primary screen, cell-based, PC12, CRE-LacZ reporter, unstimulated (AID 1145); settings: no forskolin, luminescence, 4.5 h, higher = more signal, called active from +8 up or from −8 down
[14] = CREB reporter modulators under forskolin, primary screen, cell-based, PC12, CRE-LacZ reporter, forskolin-stimulated (AID 1146); settings: luminescence, 4.5 h, higher = more signal, called active from +8 up or from −8 down;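 further: PC12 cells with 6xCRE LacZ reporter stimulated by forskolin 10 µM; beta-galactosidase reporter signal reflecting CREB driven transcription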
[15] = target: Streptavidin (Streptomyces avidinii) (UniProt P22629); test: streptavidin binders on small-molecule microarray, primary screen, artefact control for SMM compound annotation, biophysical, 635/667 nm fluorescence (AID 1147); settings: streptavidin binding, higher = more signal;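 further: signal reflects streptavidin binding to arrayed compounds as a control protein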
Sequence of Streptavidin (Streptomyces avidinii) (P22629 whole entry, looked up): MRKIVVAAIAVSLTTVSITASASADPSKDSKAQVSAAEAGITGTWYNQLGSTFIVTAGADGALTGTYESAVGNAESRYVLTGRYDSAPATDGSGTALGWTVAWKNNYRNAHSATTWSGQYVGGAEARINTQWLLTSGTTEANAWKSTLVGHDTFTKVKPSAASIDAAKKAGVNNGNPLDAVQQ

[16] = small-molecule binders of probe aInhba, primary screen, biochemical, small-molecule microarray, 635/667 nm fluorescence (AID 1148); settings: higher = more signal;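 further: score merges 667nm spot fluorescence with signal-to-noise for antibody binding to printed compounds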
Torsin-1A (Homo sapiens) [17] = target: Torsin-1A (Homo sapiens) (UniProt O14656); test: torsin A binders from cell lysate, primary screen, small-molecule microarray, wild-type, 635/667 nm (AID 1149); settings: COS7 hTOR1A-WT lysate, 635 nm fluorescence, higher = more signal
Sequence of Torsin-1A (Homo sapiens) (O14656 whole entry, looked up): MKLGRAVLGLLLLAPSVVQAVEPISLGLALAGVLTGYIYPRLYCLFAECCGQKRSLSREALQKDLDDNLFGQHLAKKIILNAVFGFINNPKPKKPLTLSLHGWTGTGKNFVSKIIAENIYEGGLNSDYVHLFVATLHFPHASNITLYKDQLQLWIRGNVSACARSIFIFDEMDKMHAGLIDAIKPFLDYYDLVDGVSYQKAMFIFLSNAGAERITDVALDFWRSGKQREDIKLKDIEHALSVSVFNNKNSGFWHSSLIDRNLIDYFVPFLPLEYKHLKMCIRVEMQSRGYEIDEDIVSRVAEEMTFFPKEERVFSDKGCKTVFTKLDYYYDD

Torsin-1A (Homo sapiens) [18] = target: Torsin-1A (Homo sapiens) (UniProt O14656); test: small-molecule binders of mutant TOR1A in lysate, primary screen, cell lysate, small-molecule microarray, COS7 lysate, 635/667 nm fluorescence (AID 1150); settings: COS7 hTOR1A mutant lysate, 635 nm fluorescence, higher = more signal;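 further: score pools 667 nm emission and signal to noise measuring lysate protein binding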
[19] = tested on: Sonic hedgehog protein (Shh); test: small-molecule binders of Shh protein, primary screen, biochemical, small-molecule microarray, 635/667 nm fluorescence (AID 1151); settings: small-molecule microarray binding, 635 nm fluorescence; higher = more signal;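 further: Shh protein binding to compounds spotted on small-molecule microarray slides; score combines spot fluorescence intensity with signal-to-noise across triplicate slides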

Row | SMILES | composite z-score [1] | composite z-score [2] | composite z-score [3] | composite z-score [4] | composite z-score [5] | composite z-score [6] | z-score [7] | composite z-score (Lefty1) | composite z-score [8] | z-score [9] | composite z-score [10] | z-score [11] | z-score [12] | z-score [13] | z-score [14] | composite z-score [15] | composite z-score [16] | composite z-score (Torsin-1A (Homo sapiens) [17]) | composite z-score (Torsin-1A (Homo sapiens) [18]) | composite z-score [19]
1 | C=C(/C(=C/C[C@@H](OC(=O)c1ccncc1)c1ccccc1OCCO)c1cc(C(=O)OC)ccc1OC)C(C)C | 0.0652 | 1.2 | 0.378 | -0.325 | 0.64 | 0.806 | 3.35 | 0.782 | 0.986 | -1.47 (inactive) | 0.449 | -2.43 (inactive) | 0.128 (inactive) | 22.5 (active) | -0.267 (inactive) | 0.187 | 0.0498 | 0.438 | 1.29 | 0.698
2 | CCCC[C@@H]1C[C@H]1[C@@H](NC(=O)c1cccnc1)c1ccc(-c2ccccc2)cc1 | -0.238 | -0.647 | -0.14 | -2.12 | -1.17 | -2.03 | 0.475 | -0.815 | -0.166 | 0.0562 (inactive) | -0.995 | -2.72 (inactive) | -0.327 (inactive) | -0.372 (inactive) | 0.162 (inactive) | -1.02 | -0.251 | -2.78 | -1.29 | -0.822
3 | COC(=O)[C@@]1(Cc2ccc(F)cc2)[C@H]2c3cc(C(=O)N4CCCC4)n(CCF)c3C[C@H]2CN1C(=O)c1ccccc1 | 2.82 | 1.2 | 1.67 | 0.642 | 0.088 | -0.299 | 0.0101 | -0.427 | 1.4 | 0.125 (inactive) | 1.5 | -2.28 (inactive) | -0.603 (inactive) | 0.952 (inactive) | 1.33 (inactive) | 1.99 | 1.66 | 0.103 | 1.07 | -0.462
4 | C[C@]1(C(=O)O)c2ccccc2C(=O)N(Cc2ccccc2)[C@H]1c1ccc(CO)cc1 | -1.17 | -2.07 | 0.343 | -2.48 | -0.828 | -1.33 | 0.686 | -2.05 | -1.37 | -0.84 (inactive) | -0.326 | -1.25 (inactive) | 0.461 (inactive) | 0.001 (inactive) | -0.301 (inactive) | -0.867 | -0.176 | -1.06 | -0.224 | -1.98
5 | COc1ccc([Si](C)(C)[C@@H]2[C@@H](CCO)O[C@]3(C(=O)N(Cc4cccc(N5C(=O)c6ccccc6Oc6ccccc65)c4)c4ccccc43)[C@H]2C)cc1 | 0.106 | 0.502 | 0.121 | -0.0703 | -0.672 | -0.559 | -0.368 | 0.135 | 0.413 | -1.26 (inactive) | -0.193 | -5.77 (inactive) | -1.34 (inactive) | 6.17 (inactive) | 0.291 (inactive) | -0.313 | -0.251 | -0.133 | -0.548 | -0.264
6 | CC(C)(C)N1CC=CC23O[C@@H]4C=CCOC(=O)[C@@H]4[C@H]2C(=O)N(CCCO)[C@@H]3C1=O (stereo not given in full) | -1.08 | -1.21 | -0.595 | -1.79 | -1.79 | -1.28 | -0.908 | -1.34 | -1.13 | -0.11 (inactive) | -0.56 | -1.97 (inactive) | 0.0204 (inactive) | 0.321 (inactive) | 0.0029 (inactive) | -1.48 | -0.317 | 0.213 | -0.0267 | -0.471
7 | O=C1OC[C@@H](c2ccccc2)N2CC(/C=C/c3ccccc3)=CC12 (stereo not given in full) | -0.206 | 0.725 | -0.542 | -0.593 | -1.29 | -1.45 | 0.0121 | -1.58 | -0.408 | 0.0761 (inactive) | -0.82 | -2.59 (inactive) | 0.476 (inactive) | 0.945 (inactive) | -1.57 (inactive) | -0.274 | -0.239 | -0.872 | -1.31 | -1.05
8 | O=C1C[C@@](C(=O)NCC(F)(F)F)(c2ccc([N+](=O)[O-])cc2)[C@@H](c2ccc(CO)cc2)N1C1CCCCC1 | 2.22 | 1.22 | 0.847 | 0.956 | 1.47 | 1.28 | 0.0267 | 0.761 | 0.861 | 0.414 (inactive) | 0.247 | -1.97 (inactive) | 0.0325 (inactive) | 0.854 (inactive) | -0.369 (inactive) | 0.579 | 0.101 | 1.36 | 1.57 | 1.22
9 | CN(C)CCCNC(=O)[C@@H]1c2ccccc2C(=O)N(CC23CC4CC(CC(C4)C2)C3)[C@H]1c1ccc(CO)cc1 | 2.44 | 1.27 | 0.0169 | 0.954 | 1.21 | 0.788 | 1.36 | 1.26 | 0.665 | 0.717 (inactive) | 0.528 | -4.72 (inactive) | -0.465 (inactive) | -0.322 (inactive) | -0.0221 (inactive) | 1.12 | 0.016 | 0.954 | 0.808 | 1.5
10 | NC(=O)NCC#Cc1ccc2c(c1)[C@]1(C(=O)N2)[C@H](C(=O)Nc2nc3ccccc3s2)[C@H]2C(=O)O[C@H](c3ccccc3)[C@H](c3ccccc3)N2[C@@H]1c1ccc(O)cc1 | -0.198 | 0.52 | 0.286 | 0.629 | 1.28 | 0.651 | -2.41 | 0.383 | 0.696 | -1.76 (inactive) | 0.236 | 0.0524 (inactive) | 0.688 (inactive) | -1.15 (inactive) | -1.58 (inactive) | 2.27 | 0.806 | 0.171 | -0.216 | 0.922
